# The full list was thinned out, with the strongest signals kept by preference.
# B1: CcfD (Bacteroides vulgatus), A6KYX8 (protein)
# chain: MKYKNYFKSIIYLALGAFTLGSCEDFLDRQEDEKLTFDKIWESRNTTQQYWLNAMSFLPNENGSLQGDTEPYLGASDECTIAYDRQYRWINFGTWNPSQVPYYKMDHYYKGIRECNIFLQNVYKCSDPLVTKDQLDEWYWQTRFARAYYYFLMMRDYGPVFLLGDDLLDFTASTEELYRPRNTWDQCVNYVVSEMTQCAESGVVLQQSDLPAAKWGLATVGTCHAVISRLLLYSARPLFNGNKLYSTVKNPDAPDFPELSGVKLFPELDNTKWQKAAEAAKKLIDNPCYELYRAGNDNPYEDYYGVTHETWNKELIWTDRYNGLFSWGVGTVPTGVAGTAYGAVGPTQALVDAYAMNTGWYPITGYEADGTPIVEPLSGYELASELEKSSWIYPSGGWSNKADFEIEAPNMYKDREPRFYVTVFFGGNQWLHGNSATSISFAKGGNGNKSHDYPKSGYLCNRFYDHKLNSSEGQWGNITFPVFRLGEIYLNFIEAVLECKKNGVALDPSYEALAMEKWADLRKRAGLDPITSIYGQVSTEELIQLCRKERQIELAFERHRYFDTRTWMIATQTDNGKMYGMNTSCPLDAGMKGTETPDGFWERTAFETRVFQNKHYLYPFSQRELDRNKLLTQNYGW
# How the values were obtained:
# Assay in all cases: glycan array binding signal (z-score within array); higher = stronger binding
# Settings in all cases: glycan notation: IUPAC condensed, linker removed
# [1] = target: GalNAc3S(b1-4)GlcNAc3S
# Procedure, shortened: (§1)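 The Consortium for Functional Glycomics database supplied 3228 glycan arrays, of which those lacking an available protein sequence were dropped. The binding signal, a within-array Z-score, was averaged across arrays of the same protein sequence and across linkers. Negative scores can be read as non-binding.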
# [2] = target: GlcNAc(b1-2)[GlcNAc(b1-6)]Man(a1-6)[GlcNAc(b1-2)Man(a1-3)]Man(b1-4)GlcNAc(b1-4)GlcNAc
# Procedure, shortened: as §1
# [3] = target: GlcNAc(b1-3)Gal(b1-4)Glc
# Procedure, shortened: as §1
# [4] = target: GlcNAc(b1-3)Gal(b1-4)GlcNAc
# Procedure, shortened: as §1
# [5] = target: GlcNAc(b1-3)Gal(b1-4)GlcNAc(b1-2)[GlcNAc(b1-3)Gal(b1-4)GlcNAc(b1-6)]Man(a1-6)[GlcNAc(b1-3)Gal(b1-4)GlcNAc(b1-2)Man(a1-3)]Man(b1-4)GlcNAc(b1-4)GlcNAc
# Procedure, shortened: as §1
# [6] = target: GlcNAc(b1-3)GalNAc
# Procedure, shortened: as §1
# [7] = target: GlcNAc(b1-3)[GlcNAc(b1-4)][GlcNAc(b1-6)]GlcNAc
# Procedure, shortened: as §1
# [8] = target: Man(a1-3)[Man(a1-6)]Man(a1-6)[Man(a1-2)Man(a1-3)]Man(b1-4)GlcNAc(b1-4)GlcNAc
# Procedure, shortened: as §1
# [9] = target: Neu5Ac(a2-3)Gal(b1-3)GalNAc(b1-4)Gal(b1-4)Glc
# Procedure, shortened: as §1
# [10] = target: Neu5Ac(a2-3)Gal(b1-3)GalNAc(b1-4)[Neu5Ac(a2-3)]Gal(b1-4)Glc
# Procedure, shortened: as §1
# [11] = target: Neu5Ac(a2-3)Gal(b1-3)GlcNAc(b1-2)Man(a1-3)[GlcNAc(b1-4)][Neu5Ac(a2-3)Gal(b1-3)GlcNAc(b1-2)Man(a1-6)]Man(b1-4)GlcNAc(b1-4)GlcNAc
# Procedure, shortened: as §1
# [12] = target: Neu5Ac(a2-3)Gal(b1-4)Glc
# Procedure, shortened: as §1
# [13] = target: Neu5Ac(a2-3)Gal(b1-4)GlcNAc(b1-3)Gal(b1-4)GlcNAc(b1-3)GalNAc
# Procedure, shortened: as §1
# [14] = target: Neu5Ac(a2-3)Gal(b1-4)GlcNAc(b1-3)Gal(b1-4)GlcNAc(b1-3)[Neu5Ac(a2-3)Gal(b1-4)GlcNAc(b1-3)Gal(b1-4)GlcNAc(b1-6)]GalNAc
# Procedure, shortened: as §1
# [15] = target: Neu5Ac(a2-3)Gal(b1-4)GlcNAc(b1-6)[Neu5Ac(a2-3)Gal(b1-3)]GalNAc
# Procedure, shortened: as §1
# [16] = target: Neu5Ac(a2-3)Gal(b1-4)[Fuc(a1-3)]GlcNAc(b1-3)GalNAc
# Procedure, shortened: as §1
# [17] = target: Neu5Ac(a2-6)Gal(b1-4)GlcNAc(b1-2)Man(a1-6)[Gal(b1-4)GlcNAc(b1-2)Man(a1-3)]Man(b1-4)GlcNAc(b1-4)GlcNAc
# Procedure, shortened: as §1
# [18] = target: Neu5Ac(a2-6)Gal(b1-4)GlcNAc(b1-2)Man(a1-6)[GlcNAc(b1-2)Man(a1-3)]Man(b1-4)GlcNAc(b1-4)GlcNAc
# Procedure, shortened: as §1
# [19] = target: Neu5Ac(a2-6)Gal(b1-4)GlcNAc(b1-3)Gal(b1-4)GlcNAc(b1-6)[Gal(b1-3)]GalNAc
# Procedure, shortened: as §1
# [20] = target: Neu5Ac(a2-6)GlcNAc(b1-4)GlcNAc
# Procedure, shortened: as §1
# [21] = target: Neu5Ac(a2-8)Neu5Ac(a2-8)Neu5Ac(a2-3)Gal(b1-4)Glc
# Procedure, shortened: as §1
# [22] = target: Neu5Ac(a2-8)Neu5Ac(a2-8)Neu5Ac(a2-3)[GalNAc(b1-4)]Gal(b1-4)Glc
# Procedure, shortened: as §1
# [23] = target: Neu5Gc(a2-8)Neu5Gc(a2-6)Gal(b1-4)GlcNAc
# Procedure, shortened: as §1
binder,measurement,setting,value
B1,glycan array binding signal (z-score),[1],-0.21
same,glycan array binding signal (z-score),[2],-0.663
same,glycan array binding signal (z-score),[3],-0.881
same,glycan array binding signal (z-score),[4],-1.04
same,glycan array binding signal (z-score),[5],3.38
same,glycan array binding signal (z-score),[6],-0.332
same,glycan array binding signal (z-score),[7],2.41
same,glycan array binding signal (z-score),[8],-0.673
same,glycan array binding signal (z-score),[9],-0.17
same,glycan array binding signal (z-score),[10],2.47
same,glycan array binding signal (z-score),[11],-0.526
same,glycan array binding signal (z-score),[12],-0.589
same,glycan array binding signal (z-score),[13],-0.693
same,glycan array binding signal (z-score),[14],-0.429
same,glycan array binding signal (z-score),[15],5
same,glycan array binding signal (z-score),[16],-0.078
same,glycan array binding signal (z-score),[17],6.49
same,glycan array binding signal (z-score),[18],7
same,glycan array binding signal (z-score),[19],-0.841
same,glycan array binding signal (z-score),[20],0.582
same,glycan array binding signal (z-score),[21],-0.871
same,glycan array binding signal (z-score),[22],-0.556
same,glycan array binding signal (z-score),[23],-1.1
